Results filed as inconclusive are left out. Active and inactive are the calls of the source. Unless noted, the call rests on the fitted dose curve; in most records, active means well fitted curve in the direction sought with a large enough effect in the repeat runs; inconclusive means weak or mixed curves; inactive means no such curve, though single readings can be large; an effect the other way counts as inactive or inconclusive.
Tests used:
[1] = molecular target: Estrogen receptor beta (Homo sapiens) (UniProt Q92731); assay: qHTS assay to identify small molecule agonists of the estrogen receptor beta (ER-beta) signaling pathway (AID 1259377; active means well fitted activation curve with a large enough effect in the signal ratio in the repeat runs, not every such curve was filed as active; the % refers to the signal ratio)
Chain of Estrogen receptor beta (Homo sapiens) (Q92731 whole entry, looked up): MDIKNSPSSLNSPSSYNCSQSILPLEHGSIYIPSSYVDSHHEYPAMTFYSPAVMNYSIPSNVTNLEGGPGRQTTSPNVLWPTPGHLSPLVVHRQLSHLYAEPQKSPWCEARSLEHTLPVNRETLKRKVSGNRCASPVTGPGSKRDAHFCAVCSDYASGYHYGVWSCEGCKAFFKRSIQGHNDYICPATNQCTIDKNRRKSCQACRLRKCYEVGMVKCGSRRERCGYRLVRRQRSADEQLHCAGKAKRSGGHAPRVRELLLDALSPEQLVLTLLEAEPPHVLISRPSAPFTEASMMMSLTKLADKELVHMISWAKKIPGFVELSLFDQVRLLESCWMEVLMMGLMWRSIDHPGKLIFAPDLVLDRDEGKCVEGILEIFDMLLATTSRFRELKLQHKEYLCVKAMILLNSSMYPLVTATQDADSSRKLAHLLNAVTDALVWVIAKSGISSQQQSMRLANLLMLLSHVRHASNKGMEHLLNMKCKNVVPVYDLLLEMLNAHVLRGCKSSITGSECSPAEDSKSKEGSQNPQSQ
Outline: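 ER-beta-UAS-bla HEK293T cells in medium with 2% charcoal-stripped FBS were exposed to compounds for 16 h at 37C. Beta-lactamase reporter activity was read as fluorescence after 2 h with LiveBLAzer B/G FRET substrate at room temperature.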

[2] = molecular target: Estrogen receptor beta (Homo sapiens) (UniProt Q92731); assay: qHTS assay to identify small molecule antagonists of the estrogen receptor beta (ER-beta) signaling pathway (AID 1259378; active means well fitted inhibition curve with a large enough effect in the signal ratio in the repeat runs, not every such curve was filed as active; the % refers to the signal ratio)
Outline: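 Antagonist mode: compounds added to beta-lactamase reporter HEK293T ER-beta-UAS cells stimulated with E2 (1nM final), 16 hr at 37C. LiveBLAzer B/G FRET substrate, 2 hours room temperature, fluorescence read-out.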

[3] = qHTS assay to identify small molecule agonists of the estrogen receptor beta (ER-beta) signaling pathway - cell viability counter screen (AID 1259380); further: nearly all actives have a fitted effect of over 30% in size
Outline: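 Cells used were ER-beta-UAS-bla HEK293T in medium with 2% charcoal-stripped FBS. They were treated for 16 hr at 37C. Viability came from CellTiter-Glo luminescence.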

[4] = qHTS assay to identify small molecule antagonists of the estrogen receptor beta (ER-beta) signaling pathway - cell viability counter screen (AID 1259382); further: series mostly up to about 92 µM; nearly all actives have a fitted effect of over 55% in size
Outline: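 Agonist-stimulated (1nM E2) ER-beta-UAS-bla HEK293T cells are incubated with library compounds for 16 hr at 37C. Cell viability is then assessed in the reporter-assay wells by adding CellTiter-Glo and reading luminescence after 30 min.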

[5] = qHTS assay to identify small molecule agonists or antagonists of the thyroid stimulating hormone receptor (TSHR) signaling pathway - wild type cell line counter screen (AID 1259384; calls by dose curve)
Outline: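 Counter screen in untransfected Hek293: compounds (15-point titration, triplicate) plus phosphodiesterase inhibitor Ro20-1724 added after 18 h plating; 30 min RT. Intracellular cAMP via competitive d2/cryptate immunoassay, 1 h incubation.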

[6] = molecular target: Thyrotropin receptor (Homo sapiens) (UniProt P16473); assay: qHTS assay to identify small molecule antagonists of the thyroid stimulating hormone receptor (TSHR) signaling pathway (AID 1259385; calls by dose curve; further: nearly all actives have a fitted effect of over 20% in size)
Chain of Thyrotropin receptor (Homo sapiens) (P16473 whole entry, looked up): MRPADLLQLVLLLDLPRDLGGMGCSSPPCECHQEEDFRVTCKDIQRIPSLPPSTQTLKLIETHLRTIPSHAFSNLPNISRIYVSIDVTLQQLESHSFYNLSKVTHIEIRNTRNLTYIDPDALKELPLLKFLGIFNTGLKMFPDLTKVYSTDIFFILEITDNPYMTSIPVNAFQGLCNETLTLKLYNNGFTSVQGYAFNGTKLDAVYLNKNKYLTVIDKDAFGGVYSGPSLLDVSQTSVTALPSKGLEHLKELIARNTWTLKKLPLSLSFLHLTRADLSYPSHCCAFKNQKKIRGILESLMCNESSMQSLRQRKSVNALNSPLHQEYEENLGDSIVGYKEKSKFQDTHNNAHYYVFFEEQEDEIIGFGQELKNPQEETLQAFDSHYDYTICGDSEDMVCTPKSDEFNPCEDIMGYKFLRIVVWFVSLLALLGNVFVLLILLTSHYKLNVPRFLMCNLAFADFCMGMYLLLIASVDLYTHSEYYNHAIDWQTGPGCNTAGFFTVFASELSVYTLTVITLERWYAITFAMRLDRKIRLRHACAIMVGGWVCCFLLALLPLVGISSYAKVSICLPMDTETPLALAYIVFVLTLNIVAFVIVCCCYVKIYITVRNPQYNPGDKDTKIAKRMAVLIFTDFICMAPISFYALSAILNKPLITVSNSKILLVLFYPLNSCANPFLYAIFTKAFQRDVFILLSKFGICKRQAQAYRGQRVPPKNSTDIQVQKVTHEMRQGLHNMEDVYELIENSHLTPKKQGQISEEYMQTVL
Outline: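 Antagonist mode: compound-treated TSHR-expressing HEK293 cells were stimulated with 1.5 ng/mL TSH (final) in presence of Ro20-1724 for 30 min at RT. HTRF cAMP detection after 1 h; each compound tested at 15 concentrations, triplicate.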

[7] = qHTS assay to identify small molecule agonists of the estrogen receptor alpha (ER-alpha) signaling pathway in the presence of an antagonist - cell viability counter screen (AID 1259386);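 further: series mostly up to about 92 µM; cells exposed to compounds for 22 h at 37 °C before the viability read; nearly all actives have a fitted effect of over 30% in size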
Outline: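 ICI-182,780 at 10.0nM final accompanies the compound titration (15 concentrations, 22hr, 37C) on VM7Luc4E2 cells. The CellTiter-Fluor fluorescence readout runs in the same wells as the luciferase assay.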

[8] = molecular target: Progesterone receptor (Homo sapiens) (UniProt P06401); assay: qHTS assay to identify small molecule agonists of the progesterone receptor (PR) signaling pathway (AID 1346784; calls by dose curve; further: nearly all actives have a fitted effect of over 30% in size)
Chain of Progesterone receptor (Homo sapiens) (P06401 whole entry, looked up): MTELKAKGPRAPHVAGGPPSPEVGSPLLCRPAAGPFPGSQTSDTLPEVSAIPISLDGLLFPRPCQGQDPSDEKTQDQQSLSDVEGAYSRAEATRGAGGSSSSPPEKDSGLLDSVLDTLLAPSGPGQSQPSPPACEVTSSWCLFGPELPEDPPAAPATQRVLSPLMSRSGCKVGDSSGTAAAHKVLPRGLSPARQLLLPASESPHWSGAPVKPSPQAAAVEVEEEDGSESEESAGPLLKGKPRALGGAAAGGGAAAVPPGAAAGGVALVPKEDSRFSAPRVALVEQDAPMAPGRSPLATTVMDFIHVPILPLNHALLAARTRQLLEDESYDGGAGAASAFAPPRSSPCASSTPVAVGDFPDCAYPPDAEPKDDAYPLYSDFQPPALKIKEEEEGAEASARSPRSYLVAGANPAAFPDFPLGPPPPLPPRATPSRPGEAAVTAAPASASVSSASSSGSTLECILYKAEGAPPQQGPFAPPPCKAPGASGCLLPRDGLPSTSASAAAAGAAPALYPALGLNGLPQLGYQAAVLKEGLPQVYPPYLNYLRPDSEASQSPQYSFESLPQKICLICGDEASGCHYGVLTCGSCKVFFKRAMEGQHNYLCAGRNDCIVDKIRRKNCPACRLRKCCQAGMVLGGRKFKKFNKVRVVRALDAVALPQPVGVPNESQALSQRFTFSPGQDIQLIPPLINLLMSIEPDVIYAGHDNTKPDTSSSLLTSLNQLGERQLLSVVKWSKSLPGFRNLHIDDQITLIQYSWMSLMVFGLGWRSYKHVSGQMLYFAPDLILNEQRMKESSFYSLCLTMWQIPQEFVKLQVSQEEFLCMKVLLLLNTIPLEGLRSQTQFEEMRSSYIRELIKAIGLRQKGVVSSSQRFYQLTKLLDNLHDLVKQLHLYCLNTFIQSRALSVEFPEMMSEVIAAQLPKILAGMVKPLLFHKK
Outline: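 PR-UAS-bla HEK 293T cells (beta-lactamase reporter under UAS) in 2% charcoal-stripped FBS, dosed with 23 nL compound after 6 hr, incubated 16hr at 37C. LiveBLAzer B/G FRET substrate added, fluorescence read after 2 hours.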

[9] = molecular target: Progesterone receptor (Homo sapiens) (UniProt P06401); assay: qHTS assay to identify small molecule antagonists of the progesterone receptor (PR) signaling pathway (AID 1346795; active means well fitted inhibition curve with a large enough effect in the signal ratio in the repeat runs, not every such curve was filed as active; the % refers to the signal ratio; further: potency means the concentration at half of the fitted maximal effect)
Outline: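 PR-UAS-bla HEK293T cells with beta-lactamase reporter under UAS control, in 2% charcoal-stripped FBS, treated with compounds plus 1 nM promegestone (R5020, final) for 16 hr at 37C. Read-out: FRET beta-lactamase substrate fluorescence after 2 hr at room temperature.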

[10] = qHTS assay to identify small molecule antagonists of the progesterone receptor (PR) signaling pathway - cell viability counter screen (AID 1346798); further: series mostly up to about 92 µM; nearly all actives have a fitted effect of over 50% in size
Outline: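 PR-UAS-bla HEK293T cells, 3,000/well in 2% charcoal-stripped FBS medium, dosed with compounds plus R5020 agonist and incubated 16 h at 37C. Viability then measured in the same wells by CellTiter-Glo luminescence after 30 min at RT.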

[11] = qHTS assay to identify small molecule agonists of the progesterone receptor (PR) signaling pathway - cell viability counter screen (AID 1346799; calls by dose curve; further: nearly all actives have a fitted effect of over 45% in size)
Outline: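 Counter screen in the PR-UAS-bla HEK293T wells (2% charcoal-stripped FBS, 16 h compound exposure at 37 C) after the bla read. CellTiter-Glo added, 30 min at room temperature, luminescence read as cell viability.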

[12] = qHTS assay to identify small molecule antagonists of the TGF-beta/Smad signaling pathway - cell viability counter screen (AID 1346824); further: nearly all actives have a fitted effect of over 50% in size
Outline: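 Cytotoxicity counter-screen run in the same wells as the beta-lactamase Smad reporter read: CellTiter-Glo luminescence after 30 min at room temperature. HEK 293T SBE-bla cells had 5 hr compound exposure at 37 C with TGF-beta1 (0.25 ng/mL stock).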

[13] = qHTS assay to identify small molecule agonists of the TGF-beta/Smad signaling pathway - cell viability counter screen (AID 1346829); further: top concentration of the series differs between compounds; nearly all actives have a fitted effect of over 45% in size
Outline: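 Luminescence from CellTiter-Glo, read after a 30 min room-temperature incubation, gives cell viability of SBE-bla HEK 293T cells treated 5 hr with compounds at 37 C.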

[14] = qHTS assay to identify small molecule agonists of the TGF-beta/Smad signaling pathway (AID 1346859; active means well fitted activation curve with a large enough effect in the signal ratio in the repeat runs, not every such curve was filed as active; the % refers to the signal ratio; further: series mostly up to about 77 µM)
Outline: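 SBE-bla HEK293T cells plated overnight, then compound exposure for 5 h at 37 C. Beta-lactamase reporter read with LiveBLAzer B/G FRET substrate after 2 h at room temperature, fluorescence at 405 nm excitation, 460/530 nm emission.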

[15] = molecular target: Thyrotropin-releasing hormone receptor (Homo sapiens) (UniProt P34981); assay: qHTS assay to identify small molecule antagonists of the thyrotropin-releasing hormone receptor (TRHR) signaling pathway (AID 1346877; active means well fitted inhibition curve with a large enough effect in the repeat runs, not every such curve was filed as active; further: series mostly up to about 51 µM)
Chain of Thyrotropin-releasing hormone receptor (Homo sapiens) (P34981 whole entry, looked up): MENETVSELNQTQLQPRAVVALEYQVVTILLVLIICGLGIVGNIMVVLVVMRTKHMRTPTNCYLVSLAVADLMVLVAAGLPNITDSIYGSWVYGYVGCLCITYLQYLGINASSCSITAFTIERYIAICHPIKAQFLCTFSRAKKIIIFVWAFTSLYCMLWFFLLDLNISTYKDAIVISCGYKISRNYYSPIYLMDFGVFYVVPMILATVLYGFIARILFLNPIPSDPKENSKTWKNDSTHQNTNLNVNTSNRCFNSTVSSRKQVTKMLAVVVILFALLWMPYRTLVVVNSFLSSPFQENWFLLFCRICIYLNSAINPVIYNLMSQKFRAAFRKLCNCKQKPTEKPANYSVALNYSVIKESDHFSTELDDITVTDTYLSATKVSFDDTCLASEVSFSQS
Outline: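 Screening used HEK293 cells engineered with TRHR, with a brief 5 min room-temperature compound exposure preceding addition of TRH to 1 nM. The read-out was kinetic calcium-dye fluorescence, concentration-response from 15 doses in triplicate.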

[16] = molecular target: Thyrotropin-releasing hormone receptor (Homo sapiens) (UniProt P34981); assay: qHTS assay to identify small molecule agonists of the thyrotropin-releasing hormone receptor (TRHR) signaling pathway (AID 1346891; calls by dose curve; further: series mostly up to about 58 µM)
Outline: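 HEK293 cells expressing TRHR plated 18 h at 37 C/5% CO2, calcium dye-loaded 2 h at 37 C, then compound added (agonist mode); kinetic calcium fluorescence read 3 min at 1 s intervals; 15 concentrations in triplicate.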

[17] = qHTS assay to identify small molecule agonists of the androgen receptor (AR) signaling pathway in the presence of an antagonist - cell viability counter screen (AID 1259379);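 further: MDA-kb2 human breast cancer cells carrying an MMTV luciferase reporter; series mostly up to about 92 µM; nearly all actives have a fitted effect of over 25% in size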
Outline: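 A CellTiter-Fluor read-out measured viability of MDA-kb2 reporter cells (MMTV promoter with AR and GR response elements). Treatment: nilutamide 3.0uM final with compounds at 15 concentrations, 16 hr, 37C, 0% CO2.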

[18] = molecular target: Estrogen receptor (Homo sapiens) (UniProt P03372); assay: qHTS assay to identify small molecule agonists of the estrogen receptor alpha (ER-alpha) signaling pathway in the presence of an antagonist (AID 1259383; calls by dose curve; further: top concentration of the series differs between compounds; nearly all actives have a fitted effect of over 15% in size)
Chain of Estrogen receptor (Homo sapiens) (P03372 whole entry, looked up): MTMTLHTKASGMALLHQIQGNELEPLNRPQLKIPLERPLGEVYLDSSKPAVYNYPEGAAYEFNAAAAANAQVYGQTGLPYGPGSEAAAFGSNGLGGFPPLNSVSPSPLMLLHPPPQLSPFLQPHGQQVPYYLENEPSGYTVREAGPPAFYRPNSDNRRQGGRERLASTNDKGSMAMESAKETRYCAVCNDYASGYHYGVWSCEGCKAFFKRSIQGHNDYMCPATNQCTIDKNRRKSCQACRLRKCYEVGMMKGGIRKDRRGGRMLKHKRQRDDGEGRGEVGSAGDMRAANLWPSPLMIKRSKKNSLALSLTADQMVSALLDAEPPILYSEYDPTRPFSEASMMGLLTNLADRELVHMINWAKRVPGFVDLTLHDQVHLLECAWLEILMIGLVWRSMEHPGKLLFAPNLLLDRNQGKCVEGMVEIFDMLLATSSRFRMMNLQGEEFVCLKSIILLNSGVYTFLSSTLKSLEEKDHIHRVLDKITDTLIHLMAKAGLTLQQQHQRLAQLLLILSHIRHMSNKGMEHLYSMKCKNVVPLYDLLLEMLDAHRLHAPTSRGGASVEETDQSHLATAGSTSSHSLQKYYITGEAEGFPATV
Outline: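 Using VM7Luc4E2 cells seeded 24hr before treatment, antagonist ICI-182,780 (10.0nM final) was added, followed by compounds at 15 concentrations. Plates incubated 22hr; ONE-Glo luminescence quantified reporter activity.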

[19] = molecular target: Androgen receptor (Homo sapiens) (UniProt P10275); assay: qHTS assay to identify small molecule agonists of the androgen receptor (AR) signaling pathway in the presence of an antagonist (AID 1259381; calls by dose curve; further: nearly all actives have a fitted effect of over 15% in size)
Chain of Androgen receptor (Homo sapiens) (P10275 whole entry, looked up): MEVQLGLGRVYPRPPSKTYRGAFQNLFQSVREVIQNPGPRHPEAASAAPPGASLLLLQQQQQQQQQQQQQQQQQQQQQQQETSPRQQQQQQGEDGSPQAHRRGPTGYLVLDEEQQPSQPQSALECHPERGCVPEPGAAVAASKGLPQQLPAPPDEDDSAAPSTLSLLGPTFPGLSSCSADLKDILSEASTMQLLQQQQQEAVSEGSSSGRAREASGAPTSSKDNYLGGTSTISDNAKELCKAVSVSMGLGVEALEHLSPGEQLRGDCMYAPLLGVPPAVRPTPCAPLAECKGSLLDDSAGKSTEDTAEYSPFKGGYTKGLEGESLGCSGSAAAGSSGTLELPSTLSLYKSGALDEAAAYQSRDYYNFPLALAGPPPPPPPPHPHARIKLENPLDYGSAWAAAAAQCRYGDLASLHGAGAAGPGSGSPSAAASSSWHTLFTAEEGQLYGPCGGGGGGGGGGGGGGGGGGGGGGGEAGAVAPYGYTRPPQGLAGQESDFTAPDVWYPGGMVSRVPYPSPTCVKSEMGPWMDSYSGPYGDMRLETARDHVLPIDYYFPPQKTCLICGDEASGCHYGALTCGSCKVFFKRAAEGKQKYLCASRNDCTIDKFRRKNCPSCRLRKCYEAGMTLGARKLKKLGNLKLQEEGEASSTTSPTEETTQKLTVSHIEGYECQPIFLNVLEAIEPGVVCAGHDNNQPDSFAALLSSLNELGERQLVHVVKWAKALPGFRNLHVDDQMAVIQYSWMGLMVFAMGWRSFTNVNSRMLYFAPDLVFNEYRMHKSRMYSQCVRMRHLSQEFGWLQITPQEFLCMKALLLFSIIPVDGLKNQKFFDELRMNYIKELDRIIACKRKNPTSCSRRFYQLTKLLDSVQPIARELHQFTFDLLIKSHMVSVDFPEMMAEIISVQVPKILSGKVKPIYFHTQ
Outline: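 Using human MDA-kb2 cells with an MMTV promoter–luciferase construct (AR and GR response elements), agonist activity is scored under 3.0uM nilutamide (final) co-treatment; 16hr incubation, 37C, luminescence readout via ONE-Glo.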

Measured: Potency

c1ccc(Oc2ccccc2)cc1
not listed: [17] | [18] | [19]
inactive: all other assays above

O=C(OCC1CCC2OC2C1)C1CCC2OC2C1 (centres undefined)
not listed: [1] | [2] | [7] | [15] | [16] | [19]
inactive: all other assays above

OC1C(O)C(O)C(O)C(O)C1O (centres undefined)
not listed: [1] | [2] | [9] | [17] | [19]
inactive: all other assays above

CCNc1ccccc1
not listed: [2] | [15] | [16] | [18]
inactive: all other assays above

CC(=O)OCCOC(C)=O
not listed: [2] | [19]
inactive: all other assays above

NC(=S)NNC(N)=S
not listed: [1] | [2] | [9] | [18] | [19]
inactive: all other assays above

Cc1ccc(C(C)C)c(O)c1
not listed: [2] | [3] | [5] | [6] | [9] | [17] | [19]
inactive: all other assays above

CC(C)=CCl
not listed: [1] | [2] | [15] | [16] | [19]
inactive: all other assays above

CC(=O)CCC=C(C)C
not listed: [1] | [2] | [3] | [19]
inactive: all other assays above

O=C(O)c1ccc(S(=O)(=O)N(Cl)Cl)cc1
not listed: [2] | [3] | [17] | [19]
inactive: all other assays above

CCCCCCCCCCCCCCCC(=O)OC(C)C
not listed: [2] | [3] | [5] | [6] | [17] | [18] | [19]
inactive: all other assays above

CC(C)CC(C)O (centres undefined)
not listed: [2] | [9] | [15] | [16] | [19]
inactive: all other assays above

CC(=O)OC1CC(C)OC(C)O1 (centres undefined)
not listed: [2] | [3] | [5] | [6] | [18] | [19]
inactive: all other assays above

O=S(=O)(O)c1ccccc1
not listed: [1] | [2] | [9] | [17] | [18] | [19]
inactive: all other assays above

CCc1ccccc1CC
not listed: [2] | [19]
inactive: all other assays above

Nc1nc(N)nc(-c2ccccc2)n1
not listed: [2] | [19]
inactive: all other assays above

COc1ccc([N+](=O)[O-])cc1N
not listed: [2] | [5] | [6] | [7] | [9] | [15] | [16] | [19]
inactive: all other assays above

CC(C)c1cccc(C(C)C)c1
not listed: [1] | [2] | [8] | [9] | [15] | [16] | [19]
inactive: all other assays above

O=C1c2ccccc2CCc2ccccc21
active: [9] 27.9 µM
not listed: [2] | [18] | [19]
inactive: all other assays above

CCCCCC(=O)O
not listed: [2] | [9]
inactive: all other assays above

CCCCCCCC=O
not listed: [1] | [2] | [3] | [5] | [6] | [9] | [19]
inactive: all other assays above

C=CC(=O)OCCC(=O)O
not listed: [1] | [2] | [9] | [17] | [19]
inactive: all other assays above

C=CCCCCCCCCC(=O)O
not listed: [2] | [3] | [18] | [19]
inactive: all other assays above

CC(C)(Oc1ccc(CCNC(=O)c2ccc(Cl)cc2)cc1)C(=O)O
not listed: [1] | [2] | [19]
inactive: all other assays above
